About 83,000 compounds went through this panel and 20% of them were active in at least one assay; those are over-represented in the sample as a whole.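 Negative percent growth values reflect cell death: -40 means 40% of the cells present at the start died, and -100 means all died.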 A number with no mark means an inactive call. Active and inactive are the calls of the source. How the source made its calls: active means growth percent below 10; inactive means the rest.
Legend:
Test in all cases: NCI-60 one-dose screen, 48 h (100 = growth as untreated, 0 = no growth, -100 = all killed)
Details in all cases: 10 µM unless noted
SK-MEL-2 melanoma = test system: SK-MEL-2 melanoma
EKVX NSCLC = test system: EKVX NSCLC
SN12C renal = test system: SN12C renal
UO-31 renal = test system: UO-31 renal
TK-10 renal = test system: TK-10 renal
ACHN renal = test system: ACHN renal
CAKI-1 renal = test system: CAKI-1 renal
A498 renal = test system: A498 renal
CCRF-CEM leukemia = test system: CCRF-CEM leukemia
RPMI-8226 leukemia = test system: RPMI-8226 leukemia
OVCAR-8 ovarian = test system: OVCAR-8 ovarian
OVCAR-5 ovarian = test system: OVCAR-5 ovarian
OVCAR-4 ovarian = test system: OVCAR-4 ovarian
SK-OV-3 ovarian = test system: SK-OV-3 ovarian
IGROV1 ovarian = test system: IGROV1 ovarian
OVCAR-3 ovarian = test system: OVCAR-3 ovarian
HS 578T breast = test system: HS 578T breast
NCI/ADR-RES ovarian = test system: NCI/ADR-RES ovarian
MOLT-4 leukemia = test system: MOLT-4 leukemia
SR leukemia = test system: SR leukemia

Row | SMILES | growth (SK-MEL-2 melanoma) | growth (EKVX NSCLC) | growth (SN12C renal) | growth (UO-31 renal) | growth (TK-10 renal) | growth (ACHN renal) | growth (CAKI-1 renal) | growth (A498 renal) | growth (CCRF-CEM leukemia) [%] | growth (RPMI-8226 leukemia) | growth (OVCAR-8 ovarian) [%] | growth (OVCAR-5 ovarian) | growth (OVCAR-4 ovarian) [%] | growth (SK-OV-3 ovarian) | growth (IGROV1 ovarian) | growth (OVCAR-3 ovarian) | growth (HS 578T breast) | growth (NCI/ADR-RES ovarian) | growth (MOLT-4 leukemia) | growth (SR leukemia)
1 | CCOc1c(C#N)nnc2c(C#N)c(NC(=O)c3ccccc3)nn12 | 112% | 93.8% | 100% | 86.3% | 116% | 98.4% | 93.7% | 93.4% | 102 | 111% | 93.8 | 102% | 110 | 97.1% | 101% | 106% | 99.8% | 100% | – | –
2 | COc1cc(Cn2ncc3ccc(NC(=O)c4cc5ccccc5oc4=N)cc32)cc(OC)c1OC | 88% | 71.5% | 87.2% | 51.3% | 91.4% | 57.1% | 82.4% | 98.3% | 52.2 | 51.7% | 86.8 | 58.3% | 86.6 | 79.4% | 46% | 38.8% | 90% | 50% | – | –
3 | O=C(Nc1ccc(-n2cc(-c3ccncc3)c(-c3ccc(Cl)c(O)c3)n2)cc1)N1CCOCC1 | 110% | 102% | 99.2% | 75.6% | 117% | 97.6% | 105% | 121% | 112 | 106% | 105 | 101% | 104 | 96.4% | 97.3% | 109% | 105% | 106% | – | –
4 | N#CC1=C(NC=O)Oc2c(ccc3ccccc23)C1c1ccccc1 (configuration not stated) | 29% | 67.8% | 39.7% | 41% | 54.6% | 43.4% | 26.5% | 22.9% | – | 19.1% | 23.6 | 88.9% | 64.5 | 16.3% | 38.6% | 3.87% (active) | 11.3% | 20.4% | 39.5% | 22.9%
5 | Cc1cccc(Cc2cnc(NC(=O)/C=C/c3ccco3)s2)c1 | 30.8% | 33.7% | 29.3% | 37.3% | 52.8% | 35.3% | 30.4% | 13.8% | – | 27.9% | 13.7 | 39.1% | 55.6 | 33% | 22.2% | -2.76% (active) | 14.8% | -24.6% (active) | 15.9% | 13.7%
6 | CN(C)c1ccc(-c2cc(-c3ccc(Nc4nc(Nc5ccc(Cl)cc5)nc(Nc5ccc(Cl)cc5)n4)cc3)no2)cc1 | 31.6% | 41.3% | 53.8% | 23.5% | 48.4% | 46.5% | 39.7% | 67.5% | – | -58.6% (active) | 49.7 | 54.6% | 41.6 | 80.1% | 22.4% | 29.8% | 13.6% | 41.1% | -24.7% (active) | -39.3% (active)
7 | C[n+]1cc2c3c(ccc2c2ccc4cc5c(cc4c21)OCO5)OCO3 | -77.4% (active) | -74% (active) | -53.4% (active) | -94.6% (active) | -95.4% (active) | -92.2% (active) | -29.9% (active) | -64.1% (active) | 11.8 | – | – | -65.5% (active) | – | -99.5% (active) | -83.2% (active) | -93.5% (active) | -2.95% (active) | -36.4% (active) | – | –
8 | Cc1ccc(C(=O)CSc2nc(-c3ccc(Br)cc3)c(C#N)c(=O)[nH]2)cc1 | 106% | 106% | 99.5% | 88.5% | 103% | 110% | 87.2% | 65.1% | 105 | 101% | 88.8 | 105% | 85.9 | 104% | 99.3% | 99.7% | 93% | 97.5% | – | –
9 | O=c1[nH]ccc2nc(N3CCC(O)CC3)nc(Nc3ccc(N4CCOCC4)cc3)c12 | 69.3% | 89% | 37.8% | 38.2% | 82.1% | 55.5% | 26.3% | 57.9% | 70.6 | 80.9% | 85.5 | 42.6% | 112 | 14.9% | 47.3% | 101% | 45.7% | 95.2% | – | –
10 | CC1OC(O[C@H]2/C=C/C=C/C=C/C=C/C=C/C=C/C=C/[C@H](C)[C@@H](O)[C@@H](C)[C@H](C)OC(=O)CC(O)CC(O)CCC(O)C(O)CC(O)C[C@]3(O)C[C@H](O)C(C(=O)O)C(C2)O3)C(O)[C@H](N)C1O (some centres not stated) | 57.6% | -14.3% (active) | -84.1% (active) | -94.3% (active) | -40.7% (active) | -80.3% (active) | 36.1% | 9.81% (active) | 36.8 | – | 23.8 | -21% (active) | – | 38% | 16.6% | -42.3% (active) | -18.7% (active) | -29.9% (active) | – | –
11 | COc1ccc(-c2csc(C3=C(O)CN(CCCN4CCCC4=O)C3=N)n2)cc1OC | 99.2% | 97.5% | 105% | 83.8% | 127% | 103% | 103% | 100% | – | 85.5% | 94.6 | 94.2% | 116 | 109% | 63.9% | 99.4% | 92.9% | 100% | 81% | 77.1%
12 | C[C@@]1(CCC#N)[C@H]2CC[C@@H]3[C@H]4[C@H](C(=O)/C=C/c5cccnc5)CC[C@]4(C#N)CC[C@@]3(C)[C@]2(C)CC[C@H]1C(=O)/C=C/c1cccnc1 | 77.7% | 98.1% | 65.4% | 87.3% | 101% | 56.3% | 68.7% | 99% | – | -2.94% (active) | 34.7 | 136% | 69.1 | 89.7% | 45.7% | 39.9% | 78.4% | 65.1% | 11.7% | 12.9%
13 | COc1ccccc1NC(=O)N/C(N)=N/c1nc2ccccc2s1 | 48.6% | 53.2% | 37.1% | 52.9% | 59.3% | 42.2% | 36.4% | -10.5% (active) | – | 9.34% (active) | 27.1 | 34.8% | 50.7 | 40.5% | 21.8% | -18.9% (active) | 27.9% | 4.92% (active) | 15.4% | 9.32% (active)
14 | O=C(Nc1ccc(Nc2ccncc2)cc1)c1ccc(C(=O)Nc2ccc(Nc3ccncc3)cc2)cc1 | 53.7% | 91.8% | 88.1% | 89.4% | 137% | 97.2% | 81.6% | 117% | – | 3.64% (active) | 74.5 | 51.1% | 68.1 | 68% | 75.8% | 111% | 88.2% | 109% | 71.5% | 52.4%
15 | NS(=O)(=O)c1cnccc1Sc1ccncc1S(N)(=O)=O | 119% | 96.9% | 100% | 80% | 99.6% | 106% | 98.2% | 104% | – | 86.2% | 96 | 101% | 118 | 95.6% | 6.71% (active) | 103% | 94.5% | 98.9% | 86.3% | 92.2%
16 | C=CC(=O)Nc1cccc(Oc2nccc(Nc3nnc(C4CC4)s3)n2)c1 | 108% | 104% | 87.4% | 72.4% | 104% | 97.7% | 92.3% | 101% | – | 56% | 91.4 | 98.7% | 101 | 112% | 93.6% | 89.5% | 91.6% | 96.8% | 75.7% | 58.3%

Source: PubChem BioAssay (NCI)
